Assay [1] is described as follows: Counterscreen for APE1 Inhibitors: Fluorescent Dye Displacement Validation Assay (AID 1707). Put shortly: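 Endpoint fluorescence read at 480 nm excitation / 540 nm emission; DNA-binding compounds lower signal by displacing 250 nM Thiazole Orange from 50 nM dsDNA containing a tetrahydrofuran abasic site, Tris-HCl pH7.5 buffer with NaCl and MgCl2.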
(The purpose of a counterscreen is to sort out artefacts and off-target activity.)

Assay [2] is described as follows: qHTS for differential inhibitors of proliferation of Plasmodium falciparum line 7G8 (AID 1815).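 Also: parasite growth measured after three days of incubation.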 Also: potency is read from the fitted curve at half-maximal effect. In general terms: In qHTS, concentration-response curves come from the screen itself.
A short description of assay [3]: qHTS for differential inhibitors of proliferation of Plasmodium falciparum line GB4 (AID 1816).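 Also: parasite growth measured after 72 h incubation.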 Also: potency is read from the fitted curve at half-maximal effect. The settings on record: Potency: Plasmodium falciparum GB4 proliferation inhibition.
The nature of assay [4]: qHTS for differential inhibitors of proliferation of Plasmodium falciparum line 3D7 (AID 1876). Also: potency is read from the fitted curve at half-maximal effect.
A short description of assay [5]: qHTS for differential inhibitors of proliferation of Plasmodium falciparum line D10 (AID 1877).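 Also: parasites grown with compound for 72 h before DNA staining.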 Also: potency is read from the fitted curve at half-maximal effect.
A short description of assay [6]: qHTS for differential inhibitors of proliferation of Plasmodium falciparum line Dd2 (AID 1882). Also: nearly all actives have a fitted effect of over 65% in size. Also: potency is read from the fitted curve at half-maximal effect. The note with it: Potency: Plasmodium falciparum Dd2 proliferation inhibition. Put shortly:
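SYBR Green DNA fluorescence (ex 485, em 535 nm) after overnight lysis quantifies parasite growth; compound exposure lasted 72 h at 37 C on infected red cells at 2.5% hematocrit, 0.3% parasitemia (final). Artemisinin 0.29 uM and vehicle wells define normalization.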

A short description of assay [7]: qHTS for differential inhibitors of proliferation of Plasmodium falciparum line W2 (AID 1883).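 Also: parasites grown with compound for 72 h before lysis and staining.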 Also: potency is read from the fitted curve at half-maximal effect. The note with it: Potency: Plasmodium falciparum W2 proliferation inhibition.
Assay [8] is described as follows: qHTS for differential inhibitors of proliferation of Plasmodium falciparum line HB3 (AID 1886).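 Also: parasites grown with compound for 72 h before SYBR Green readout.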 Also: potency is read from the fitted curve at half-maximal effect. The note with it: Potency: Plasmodium falciparum HB3 proliferation inhibition.
The target in assay [9] is ATP-dependent DNA helicase Q1 (Homo sapiens) (UniProt P46063). As to the kind of experiment: qHTS Validation Assay for Inhibitors of RecQ-Like Dna Helicase 1 (RECQ1) (AID 2353). Summed up:
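RECQ1T1 50 nM; forked duplex (20 bp + 30-nt ss tails) 200 nM, ATP 2 mM final; pH 8.0, 2 mM MgCl2, 2.5 ug/ml poly(dI-dC); 15 min compound preincubation; discontinuous kinetic read over 2 h at RT.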

Assay [10] addresses alpha-glucosidase (Oryza sativa, rice) (UniProt Q653V4). As to the kind of experiment: Counterscreen for Glucocerebrosidase Inhibitors: qHTS Assay for Rice alpha-Glucosidase at pH 5.0 (AID 997). Summed up: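 Endpoint fluorogenic assay at pH 5.0: compounds (0.7 nM to 77 uM) titrated against 4 nM rice enzyme and 400 uM 4-MU-alpha-glucoside for 20 min at room temperature; NaOH/glycine stop, read ex 365/em 440 nm, Hill-fitted AC50.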

Assay [11] addresses DNA repair nuclease/redox regulator APEX1 (Homo sapiens) (UniProt P27695). Briefly: qHTS Validation Assay for Inhibitors of the Human Apurinic/apyrimidinic Endonuclease 1 (APE1) (AID 1705; also: potency is read from the fitted curve at half-maximal effect). Put shortly: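 Human APE1 was preincubated with compound for 15 min at room temperature, then 50 nM (final) THF-abasic double-stranded DNA substrate bearing 5'-TAMRA and 3'-BHQ-2 was added. Incision-driven fluorescence rise (ex 525/em 598 nm) was read kinetically.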

The target of assay [12] is Ferritin light chain (Equus caballus) (UniProt P02791). Briefly: qHTS Validation Assay for Identification of Novel General Anesthetics (AID 2323). Also: series mostly up to about 77 µM. Summed up:
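Competitive displacement of profluorescent 1-aminoanthracene (1-AMA, 50% saturated solution in PBS) from 10 uM horse-spleen apoferritin. Compounds incubated 10 min at room temperature; fluorescence read at 380 nm excitation/535 nm emission, normalized to free 1-AMA and complex, fitted with four-parameter Hill equation.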

Assay [13] is described as follows: Cell Viability - LYMP1-002 - Assay at 24 hr (AID 993). Also: potency is read from the fitted curve at half-maximal effect. Put shortly:
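Acute toxicity is measured as concentration-dependent loss of cellular ATP in a human lymphoblastoid line (Coriell LYMP1-002) after 24 h treatment in complete medium. ATP is quantified by luciferase luminescence and AC50 derived by Hill modelling.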

A short description of assay [14]: Cell Viability - LYMP1-002 - Assay at 40 hr (AID 994). Also: nearly all actives have a fitted effect of over 60% in size. Also: potency is read from the fitted curve at half-maximal effect. Put shortly:
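Cells are plated at 2500 per well and rested 5 hr at 37 C. Compounds are added and incubated 40 hr at 37 C. CellTiter-Glo reagent is added for 30 min at room temperature before luminescence is read.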

Assay [15] is described as follows: qHTS Assay for Identification of Small Molecule Inducers of Hypoxia Response (AID 2120; active = well fitted curve in the direction sought with a large enough effect in the signal ratio, with a control signal flat, not every such curve was filed as active; the % refers to the signal ratio). Summed up: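 Cell-based qHTS for reporter induction: hypoxia response element controlled beta-lactamase in ME-180 cells. Compounds incubated 17 h at 37 degrees C; activity from blue/green (460/530 nm) ratio, inducers ranked by AC50.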
Assay [16] addresses RecQ-like DNA helicase BLM (Homo sapiens) (UniProt P54132). Briefly: qHTS Validation Assay for Inhibitors of Bloom's syndrome helicase (BLM) (AID 2364). Summed up:
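50 nM BLM preincubated 15 min at room temperature with compound in pH 8.0 Tris buffer containing 2.5 ug/ml poly(dI-dC); started with 200 nM TAMRA/BHQ-2 forked duplex and 2 mM ATP (final). Unwinding read as TAMRA fluorescence increase, two reads 2 h apart.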

In assay [17] the target is Endonuclease 4 (Escherichia coli (strain K12)) (UniProt P0A6C1). Briefly: Counterscreen for APE1 Inhibitors: qHTS Validation Assay for Inhibitors of Endonuclease IV (AID 1708). Summed up: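 Conditions: 2 nM enzyme, 50 nM TAMRA/BHQ-2 substrate, pH 7.5 Tris buffer with 2 mM MgCl2, RT. Compound preincubation 15 min; readout three fluorescence reads 60 s apart, third-minus-first.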

A short description of assay [18]: qHTS Assay for Modulators of Human Peripheral Myelin Protein 22 (PMP22) Expression/Activity (AID 1967; active = well fitted curve in the direction sought with a large enough effect in the signal ratio; the % refers to the signal ratio). Summed up: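 MSC80 mouse Schwann cells stably carrying Pmp22 promoter–green click beetle luciferase plus EF-alpha–red luciferase control were dosed for 24h at 37 °C. Dual-colour luminescence was filter-overlap corrected; %Activity came from green/red ratio versus untreated cells.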

Records with an inconclusive call do not appear. Calls of active or inactive are those of the source. Unless noted, calls follow the shape of the dose curve; as a rule, active = well fitted curve in the direction sought with a large enough effect; inconclusive = small, poorly fitted or top-dose-only effect, or another doubt; inactive = no such curve, though single readings can be large; an effect the other way counts as inactive or inconclusive.

Sequence of Ferritin light chain (Equus caballus) (P02791 2-175 limits assumed): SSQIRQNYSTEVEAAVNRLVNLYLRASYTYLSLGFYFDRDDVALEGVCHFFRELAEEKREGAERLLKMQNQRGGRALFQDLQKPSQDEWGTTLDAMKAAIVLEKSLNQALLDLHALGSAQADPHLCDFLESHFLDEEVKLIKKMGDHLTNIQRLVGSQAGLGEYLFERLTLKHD
Sequence of DNA repair nuclease/redox regulator APEX1 (Homo sapiens) (P27695 whole entry, looked up): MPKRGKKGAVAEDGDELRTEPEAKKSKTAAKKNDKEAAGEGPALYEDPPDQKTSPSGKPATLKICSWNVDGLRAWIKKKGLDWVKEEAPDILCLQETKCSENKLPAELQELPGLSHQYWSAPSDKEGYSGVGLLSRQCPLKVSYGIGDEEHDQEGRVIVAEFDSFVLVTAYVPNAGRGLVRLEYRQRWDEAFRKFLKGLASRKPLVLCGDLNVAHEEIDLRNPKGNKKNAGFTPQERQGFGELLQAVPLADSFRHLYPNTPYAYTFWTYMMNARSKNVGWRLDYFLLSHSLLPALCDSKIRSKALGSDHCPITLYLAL
Sequence of RecQ-like DNA helicase BLM (Homo sapiens) (P54132 whole entry, looked up): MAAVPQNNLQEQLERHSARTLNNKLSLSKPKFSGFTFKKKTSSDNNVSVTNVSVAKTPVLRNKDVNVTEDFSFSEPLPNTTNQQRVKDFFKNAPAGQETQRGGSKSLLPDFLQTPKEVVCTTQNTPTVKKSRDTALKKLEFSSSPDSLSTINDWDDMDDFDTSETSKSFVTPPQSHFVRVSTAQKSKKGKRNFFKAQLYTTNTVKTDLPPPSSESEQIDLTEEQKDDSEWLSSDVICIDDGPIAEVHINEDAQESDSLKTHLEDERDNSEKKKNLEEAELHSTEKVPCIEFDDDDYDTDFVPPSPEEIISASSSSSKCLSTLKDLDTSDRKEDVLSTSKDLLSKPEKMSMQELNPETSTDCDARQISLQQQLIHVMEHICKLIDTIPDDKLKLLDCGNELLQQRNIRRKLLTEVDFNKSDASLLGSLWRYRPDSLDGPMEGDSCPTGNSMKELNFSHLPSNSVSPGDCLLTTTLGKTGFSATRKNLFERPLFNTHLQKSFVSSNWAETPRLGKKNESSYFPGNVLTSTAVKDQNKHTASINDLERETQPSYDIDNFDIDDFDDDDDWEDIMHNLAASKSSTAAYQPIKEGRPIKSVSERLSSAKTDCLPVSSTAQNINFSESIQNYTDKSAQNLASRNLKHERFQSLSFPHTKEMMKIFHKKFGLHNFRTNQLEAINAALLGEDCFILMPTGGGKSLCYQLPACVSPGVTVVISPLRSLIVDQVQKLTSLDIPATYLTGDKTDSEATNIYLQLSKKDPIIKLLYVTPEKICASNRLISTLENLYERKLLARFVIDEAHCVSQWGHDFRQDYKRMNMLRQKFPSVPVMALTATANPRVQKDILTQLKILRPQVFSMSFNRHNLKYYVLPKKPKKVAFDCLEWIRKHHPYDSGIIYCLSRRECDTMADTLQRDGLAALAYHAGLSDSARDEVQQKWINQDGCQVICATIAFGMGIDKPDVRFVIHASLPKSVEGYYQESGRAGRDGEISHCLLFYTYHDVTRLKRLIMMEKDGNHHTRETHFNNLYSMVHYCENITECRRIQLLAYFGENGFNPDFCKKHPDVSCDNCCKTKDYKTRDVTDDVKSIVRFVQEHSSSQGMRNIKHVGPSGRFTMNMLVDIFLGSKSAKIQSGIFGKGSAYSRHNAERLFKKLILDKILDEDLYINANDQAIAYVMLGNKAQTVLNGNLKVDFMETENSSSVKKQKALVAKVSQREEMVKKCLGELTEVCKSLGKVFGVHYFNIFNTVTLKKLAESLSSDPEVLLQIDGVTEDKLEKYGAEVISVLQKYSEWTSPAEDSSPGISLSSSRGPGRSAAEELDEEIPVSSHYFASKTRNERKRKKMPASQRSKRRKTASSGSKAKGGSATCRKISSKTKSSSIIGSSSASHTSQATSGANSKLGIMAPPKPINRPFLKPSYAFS
Sequence of ATP-dependent DNA helicase Q1 (Homo sapiens) (P46063 whole entry, looked up): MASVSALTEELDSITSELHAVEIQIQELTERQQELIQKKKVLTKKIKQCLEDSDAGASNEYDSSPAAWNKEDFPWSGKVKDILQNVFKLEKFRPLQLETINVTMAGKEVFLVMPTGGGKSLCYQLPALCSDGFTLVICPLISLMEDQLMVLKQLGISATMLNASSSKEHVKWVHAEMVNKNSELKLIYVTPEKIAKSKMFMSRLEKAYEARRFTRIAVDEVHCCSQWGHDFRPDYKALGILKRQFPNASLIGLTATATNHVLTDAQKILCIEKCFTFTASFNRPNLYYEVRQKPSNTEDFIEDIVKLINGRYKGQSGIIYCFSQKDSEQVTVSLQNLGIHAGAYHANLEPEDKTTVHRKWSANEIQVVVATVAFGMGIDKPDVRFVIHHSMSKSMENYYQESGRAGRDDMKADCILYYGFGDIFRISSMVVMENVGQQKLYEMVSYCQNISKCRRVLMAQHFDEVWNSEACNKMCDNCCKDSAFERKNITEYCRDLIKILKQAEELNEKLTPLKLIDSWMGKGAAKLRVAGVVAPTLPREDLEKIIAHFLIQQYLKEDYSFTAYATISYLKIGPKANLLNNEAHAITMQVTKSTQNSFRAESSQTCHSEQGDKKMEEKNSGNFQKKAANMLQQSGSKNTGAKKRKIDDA

For `CC[C@@H](C)[C@H]1O[C@]2(CC[C@@H]1C)C[C@@H]1C[C@@H](C/C=C(\C)[C@@H](O[C@H]3C[C@H](OC)[C@@H](O[C@H]4C[C@H](OC)[C@@H](O)[C@H](C)O4)[C@H](C)O3)[C@@H](C)/C=C/C=C3\CO[C@@H]4[C@H](O)C(C)=C[C@@H](C(=O)O1)[C@]34O)O2`, the Potency entry in assay [1] and in assay [9] was “inactive” each time. Moreover, the Potency in assay [2] is 2 µM (active); in assay [3], 1.12 µM (active); in assay [4], 0.794 µM (active); in [5], 2.51 µM (active); in [6], 1.78 µM (active); in assay [7], 1 µM (active). Besides, the Potency in assay [8] was 1.12 µM (active).

Consider `CN=c1nc(-c2ccccc2)n(-c2ccccc2)s1`, for which the outcome in assay [10] was inactive. Besides, the Potency result in assay [11], in [1], in assay [6], in assay [12] and in assay [9] was “inactive” each time. In addition, the Potency in assay [2], in [3] and in assay [7] was 10 µM (active) each time.

On to `N=C1N=C(N)c2cc3ccccc3cc21`, for which the Potency in assay [13] and in assay [14] was 39.8 µM (active) in each case.

Turning to `O=C(O)/C=C\C(=O)O`, the Potency result in [13] and in assay [14] was “inactive” in each case. Moreover, in assay [15], the result was inactive.

As to `O=c1cc(-c2ccccc2)oc2ccccc12`, the Potency result in assay [13] and in assay [14] was “inactive” each time. For the same molecule, the molecule was called inactive in [15].

Turning to `CCCOC(=O)c1ccc(O)cc1`, the Potency entry in assay [13] and in assay [14] was “inactive” throughout. Further, in assay [15], the molecule was called inactive.

`COc1cc(/C=C/C(=O)CC(=O)/C=C/c2ccc(O)c(OC)c2)ccc1O`: the Potency in [13] and in assay [14] was 39.8 µM (active) each time. Besides, in assay [15], the molecule was classed as inactive.

In the case of `CN(C)c1nc2c(Br)c(Br)c(Br)c(Br)c2[nH]1`, the molecule was classed as inactive in [10]. Also, the Potency entry in assay [11], in [1], in [2], in [3], in [4] and in assay [6] was “inactive” each time. For the same molecule, the Potency entry in assay [9] was “inactive”.

On to `O=C(O)c1cc(O)c(O)c(O)c1`, for which the Potency result in assay [13] and in assay [14] was “inactive” in each case. The outcome in assay [15] was inactive.

For the molecule `Nc1nc2ccc([N+](=O)[O-])cc2s1`, the Potency entry in assay [13] and in [14] was “inactive” in each case. Further, in [15], the molecule was called inactive.

For `CN(C)c1ccc(N=NS(=O)(=O)O)cc1`, the Potency result in assay [13] and in [14] was “inactive” in each case. Moreover, the call in assay [15] was inactive.

Regarding `Cc1ccc(O)c(N=Nc2ccccc2)n1`, the Potency result in assay [11], in [1], in assay [9] and in [16] was “inactive” each time. For the same molecule, the Potency in assay [2] is 11.2 µM (active); in [3], 12.6 µM (active); in [7], 10 µM (active).

For `CCCCCCCCCCCCCCCCCC(=O)NCC(COP(=O)([O-])OCC[N+](C)(C)C)OCC` (stereo unspecified), the Potency result in [1], in assay [17], in assay [2], in assay [3], in [4] and in assay [6] was “inactive” each time. Besides, the Potency result in [8] and in [9] was “inactive” in each case. Besides, the Potency in [5] is 14.1 µM (active). In [18], the result was inactive.

Regarding `Nc1ccn([C@@H]2O[C@H](CO)[C@@H](O)[C@@H]2O)c(=O)n1`, the Potency entry in assay [11], in assay [1], in assay [2], in assay [3], in assay [4] and in assay [5] was “inactive” in each case. Also, the Potency entry in [6], in [7], in assay [8], in [9] and in [16] was “inactive” each time.

As to `CC1(C)S[C@@H]2[C@H](NC(=O)[C@H](N)c3ccccc3)C(=O)N2[C@H]1C(=O)O`, the Potency entry in assay [13] and in [14] was “inactive” in each case.

Take `Brc1c(Br)c(Br)c2n[nH]nc2c1Br`: the Potency entry in assay [17], in assay [2], in assay [3], in assay [4], in [5] and in assay [6] was “inactive” in each case. For the same molecule, the Potency result in assay [8] and in assay [9] was “inactive” each time. Also, the call in assay [18] was inactive.

As for `COC1=C(OC)C(=O)c2ccccc2C1=O`, the outcome in [10] was inactive. Besides, the Potency result in assay [1], in assay [17], in assay [12] and in [9] was “inactive” throughout. Besides, the Potency in assay [2] was 8.91 µM (active); in [3], 10 µM (active); in assay [4], 10 µM (active); in [5], 11.2 µM (active); in assay [7], 11.2 µM (active); in assay [8], 11.2 µM (active).

Turning to `CN1CCc2cccc3c2C1Cc1ccc(O)c(O)c1-3` (stereo unspecified), the Potency result in assay [1], in [17], in assay [12], in assay [9] and in [16] was “inactive” in each case. Besides, the Potency in assay [2] is 2.24 µM (active); in assay [3], 2.24 µM (active); in assay [4] it was 2 µM (active); in assay [5], 2.24 µM (active); in assay [6] it was 6.31 µM (active); in assay [7], 2.24 µM (active). Also, the Potency in assay [8] is 2 µM (active).

For the molecule `Cn1cc(C2=C(c3ccc(Cl)cc3Cl)C(=O)NC2=O)c2ccccc21`, the Potency in assay [11] was 35.5 µM (active); in [2], 10 µM (active); in assay [7], 7.08 µM (active). For the same molecule, the Potency entry in [1] and in assay [16] was “inactive” in each case.

Source of the values: PubChem BioAssay (NCATS).
